Source: PubChem BioAssay (Tox21)
Inconclusive results are not listed. Active and inactive are the calls of the source. Unless noted, calls come from the whole dose curve; as a rule, active = well fitted curve in the direction sought with a large enough effect in the repeat runs; inconclusive = weak or mixed curves; inactive = no such curve, though single readings can be large; an effect the other way counts as inactive or inconclusive.

Experiments:
[1] = qHTS assay for small molecules that induce genotoxicity in human embryonic kidney cells expressing luciferase-tagged ATAD5 - cell viability (AID 651634; calls by dose curve; note: nearly all actives have a fitted effect of over 25% in size)
Outline: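 Viability read: CellTiter-Fluor fluorescence, 30 min at 37C. Cells: HEK293T, luciferase-tagged ATAD5. Exposure: 15.5 hr, 37C, 5% CO2, compound or DMSO vehicle.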

[2] = qHTS assay for small molecule disruptors of the mitochondrial membrane potential - cell viability (AID 720634; calls by dose curve;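 note: human HepG2 liver cancer cells; series mostly up to about 83 µM; nearly all actives have a fitted effect of over 20% in size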)
Outline: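 HepG2, 1 hr compound, 37 C. ATP luminescence via CellTiter-Glo, 30 min RT, same well as m-MPI.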

[3] = qHTS assay for small molecule disruptors of the mitochondrial membrane potential (AID 720635)
Outline: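 HepG2 cells (2,000/well) attached overnight at 37C, then took compound for 1 hr at 37C, 5% CO2. Mito-MPS dye was added for 30 min; fluorescence was read at 490/535 nm (monomers) and 540/590 nm (aggregates).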

[4] = qHTS assay to test for compound auto fluorescence at 590 nm (red) in HepG2 cells (AID 720674)
Outline: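 Rose Bengal sodium served as the red fluorophore standard. HepG2 monolayers (overnight attachment, MEM with 10% FBS) were exposed to test compounds for 1 hr at 37 C and read at Ex 540/Em 590 nm.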

[5] = qHTS assay to test for compound auto fluorescence at 535 nm (green) in HepG2 cells (AID 720675)
[6] = qHTS assay to test for compound auto fluorescence at 460 nm (blue) in HEK293 cells (AID 720678)
Outline: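 HEK293, 2,000 cells/well, 10% dialyzed FBS; attach 4-5 hr 37C; pin compound or DMSO; o/n 37C/5% CO2; fluorescence 405/460 nm; triamterene-equivalent units.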

[7] = qHTS assay to test for compound auto fluorescence at 590 nm (red) in HEK293 cells (AID 720679)
Outline: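 Intensity at 540nm excitation and 590nm emission is reported as Rose Bengal sodium-equivalent autofluorescence. Measurements followed overnight exposure (37C, 5% CO2) of HEK293 cells, 2,000 per well, to 23 nL compound.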

[8] = qHTS assay to test for compound auto fluorescence at 535 nm (green) in HEK293 cells (AID 720680)
[9] = qHTS assay to test for compound auto fluorescence at 460 nm (blue) in HEK293 cell free culture (AID 720681)
Outline: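 Test compounds were pinned into cell-free culture medium (DMEM with 10% FBS) and fluorescence was read directly at Ex/Em 405/460 nm. Signals were expressed as fluorescence equivalents of triamterene, with DMSO vehicle as control.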

[10] = qHTS assay to test for compound auto fluorescence at 535 nm (green) in HEK293 cell free culture (AID 720682)
Outline: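 No cells present: wells hold DMEM supplemented with 10% FBS, into which compound or vehicle is pinned. Green emission is then recorded (485 nm excitation, 535 nm emission) and scaled to fluorescein.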

[11] = qHTS assay to test for compound auto fluorescence at 590 nm (red) in HEK293 cell free culture (AID 720683)
Outline: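 Tox21 10K library compounds were pinned into cell-free DMEM with 10% FBS and fluorescence was read at excitation 540 nm. Activity is expressed as Rose Bengal sodium equivalency.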

[12] = qHTS assay to test for compound auto fluorescence at 460 nm (blue) in HepG2 cell free culture (AID 720685)
Outline: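 Compound (23 nL) or DMSO pinned into cell-free MEM with 10% FBS; blue fluorescence read at 405/460 nm excitation/emission, expressed as auto-fluorescence equivalency to triamterene.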

[13] = qHTS assay to test for compound auto fluorescence at 535 nm (green) in HepG2 cell free culture (AID 720686)
[14] = qHTS assay to test for compound auto fluorescence at 460 nm (blue) in HepG2 cells (AID 720687)
Outline: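 Cells (2,000/well in MEM with 10% FBS) attached overnight at 37 C, then were exposed to compound or DMSO for 1 hr at 37 C, 5% CO2. Fluorescence read at Ex/Em 405/460 nm, expressed as triamterene-equivalent signal.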

[15] = qHTS assay for identifying genotoxic compounds that show differential cytotoxicity against isogenic chicken DT40 cell lines with known DNA damage response pathways - wild type cell line (AID 743012); note: nearly all actives have a fitted effect of over 60% in size
Outline: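 First, wild type DT40 cells were plated at 300 per well and equilibrated about 0.5 h at 37 C/5% CO2. Next, compounds in DMSO were added and exposure lasted 40 h. Finally, CellTiter-Glo was added for 30 min at room temperature and luminescence recorded.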

[16] = qHTS assay for identifying genotoxic compounds that show differential cytotoxicity against isogenic chicken DT40 cell lines with known DNA damage response pathways - Rev3 mutant cell line (AID 743014); note: nearly all actives have a fitted effect of over 55% in size
[17] = qHTS assay for identifying genotoxic compounds that show differential cytotoxicity against isogenic chicken DT40 cell lines with known DNA damage response pathways - Rad54/Ku70 mutant cell line (AID 743015); note: nearly all actives have a fitted effect of over 60% in size
[18] = qHTS assay to identify small molecule antagonists of the androgen receptor (AR) signaling pathway - cell viability counter screen (AID 743033; note: nearly all actives have a fitted effect of over 45% in size)
[19] = qHTS assay to identify small molecule antagonists of the androgen receptor (AR) signaling pathway using the MDA cell line - cell viability counter screen (AID 743041; note: nearly all actives have a fitted effect of over 45% in size)
Outline: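 MDA-kb2 AR-luc human breast carcinoma cells (MMTV-luciferase, AR/GR responsive) were treated with compounds plus R1881 agonist for 16 h at 37 °C. Viability was read as CellTiter-Fluor fluorescence in the same wells as the reporter assay.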

[20] = qHTS assay to identify small molecule antagonists of the thyroid receptor (TR) signaling pathway - cell viability counter screen (AID 743064); note: nearly all actives have a fitted effect of over 50% in size
Outline: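 Rat GH3 pituitary tumor cells stably expressing two TR response elements driving luciferase were plated, rested 4 h, then dosed with library compounds and T3 (1 nM final). After 23.5 h at 37 °C, CellTiter-Fluor was added for 30 min and fluorescence recorded.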

[21] = qHTS assay to identify small molecule antagonists of the thyroid receptor (TR) signaling pathway (AID 743065); note: series mostly up to about 70 µM; nearly all actives have a fitted effect of over 55% in size
Outline: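 GH3.TRE-Luc rat pituitary cells carrying two TR response elements driving luciferase were plated for 4 h, given compound plus 1 nM T3 (final), and incubated 23.5 h at 37 C. ONE-Glo luminescence measured reporter inhibition; CellTiter-Fluor fluorescence tracked cytotoxicity.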

[22] = tested on: thyroid hormone receptor (rat, GH3 cells); experiment: qHTS assay to identify small molecule agonists of the thyroid receptor (TR) signaling pathway (AID 743066; calls by dose curve)
[23] = qHTS assay to identify small molecule antagonists of the estrogen receptor alpha (ER-alpha) signaling pathway - cell viability counter screen (AID 743074; calls by dose curve;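 note: HEK293 cells carrying ER-alpha-UAS-bla reporter stimulated with 17beta-estradiol; nearly all actives have a fitted effect of over 45% in size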)
[24] = qHTS assay to identify small molecule antagonists of the estrogen receptor alpha (ER-alpha) signaling pathway using the BG1 cell line - cell viability counter screen (AID 743081);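 note: compound given together with 17beta-estradiol as the ER stimulus; series mostly up to about 70 µM; nearly all actives have a fitted effect of over 45% in size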
Aromatase (Homo sapiens) = Aromatase (Homo sapiens) (UniProt P11511); experiment: qHTS assay to identify aromatase inhibitors (AID 743083); note: series mostly up to about 70 µM; nearly all actives have a fitted effect of over 55% in size
[25] = qHTS assay to identify aromatase inhibitors - cell viability counter screen (AID 743084);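 note: cells stimulated with testosterone during compound exposure; nearly all actives have a fitted effect of over 55% in size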
[26] = qHTS assay to identify small molecule that activate the aryl hydrocarbon receptor (AhR) signaling pathway - cell viability counter screen (AID 743086)
Outline: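 HepG2-AhR-luc (HG2L7.5c1) cells, 4000/well, were preincubated 5 h at 37C, exposed to compound in qHTS format for 24 hr at 37C, then given CellTiter-Fluor for 30 min; viability was read as fluorescence in the reporter wells.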

[27] = target: Acetylcholinesterase (Homo sapiens) (UniProt P22303); experiment: Acetylcholinesterase (AChE) small molecule antagonists: enzyme-based qHTS assay (AID 1347397; calls by dose curve; note: nearly all actives have a fitted effect of over 55% in size); conditions: Potency: AChE enzyme activity inhibition; outcome: AChE enzyme activity inhibition
Outline: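 Recombinant human AChE, dispensed at 50 mU/mL, was preincubated with Tox21 10K compounds or DMSO vehicle for 30 min at room temperature. DTNB plus acetylthiocholine was then added, and thiocholine was measured colorimetrically after a further 10 min.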

[28] = target: Acetylcholinesterase (Homo sapiens) (UniProt P22303); experiment: Acetylcholinesterase (AChE) small molecule antagonists: fluorescence cell-based qHTS assay (AID 1347398; calls by dose curve; note: nearly all actives have a fitted effect of over 50% in size); conditions: Potency: AChE activity; outcome: AChE activity
Outline: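 Human SH-SY5Y cells were plated overnight at 37 C, exposed to compound for 30 min at 37 C, 5% CO2, then given acetylthiocholine plus Thiolite Green for 40 min at room temperature; thiocholine fluorescence (Ex/Em 490/520 nm) reports endogenous AChE activity.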

[29] = target: Acetylcholinesterase (Homo sapiens) (UniProt P22303); experiment: Acetylcholinesterase (AChE) small molecule antagonists: enzyme-based qHTS assay with human liver microsomes (AID 1347399; calls by dose curve; note: nearly all actives have a fitted effect of over 60% in size); conditions: Potency: qHTS inhibition; outcome: qHTS inhibition
Outline: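 Recombinant human AChE (50 mU/mL in the enzyme mix) and human liver microsomes (0.25 mg/mL final) were preincubated with compound and NADPH (0.25 mg/mL final) for 30 min at 37 C. Acetylthiocholine/DTNB was then added; thiocholine was read colorimetrically after 10 min at room temperature.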

Measured: Potency

Chain of Acetylcholinesterase (Homo sapiens) (P22303 whole entry, looked up): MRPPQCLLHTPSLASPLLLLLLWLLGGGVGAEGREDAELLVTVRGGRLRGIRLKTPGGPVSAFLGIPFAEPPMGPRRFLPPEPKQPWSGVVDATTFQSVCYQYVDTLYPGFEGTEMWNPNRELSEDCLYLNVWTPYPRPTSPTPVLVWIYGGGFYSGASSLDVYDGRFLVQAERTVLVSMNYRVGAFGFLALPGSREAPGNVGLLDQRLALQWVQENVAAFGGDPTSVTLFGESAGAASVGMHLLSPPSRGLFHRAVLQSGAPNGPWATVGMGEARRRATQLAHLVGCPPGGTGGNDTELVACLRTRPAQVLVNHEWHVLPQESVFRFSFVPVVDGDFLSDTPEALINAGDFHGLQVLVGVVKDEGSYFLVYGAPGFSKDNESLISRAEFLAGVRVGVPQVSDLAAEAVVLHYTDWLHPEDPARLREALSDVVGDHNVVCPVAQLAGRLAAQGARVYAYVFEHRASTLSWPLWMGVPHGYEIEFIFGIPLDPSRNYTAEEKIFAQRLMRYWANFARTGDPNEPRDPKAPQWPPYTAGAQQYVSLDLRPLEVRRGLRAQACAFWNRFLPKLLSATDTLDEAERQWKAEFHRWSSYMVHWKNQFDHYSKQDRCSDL
Chain of Aromatase (Homo sapiens) (P11511 whole entry, looked up): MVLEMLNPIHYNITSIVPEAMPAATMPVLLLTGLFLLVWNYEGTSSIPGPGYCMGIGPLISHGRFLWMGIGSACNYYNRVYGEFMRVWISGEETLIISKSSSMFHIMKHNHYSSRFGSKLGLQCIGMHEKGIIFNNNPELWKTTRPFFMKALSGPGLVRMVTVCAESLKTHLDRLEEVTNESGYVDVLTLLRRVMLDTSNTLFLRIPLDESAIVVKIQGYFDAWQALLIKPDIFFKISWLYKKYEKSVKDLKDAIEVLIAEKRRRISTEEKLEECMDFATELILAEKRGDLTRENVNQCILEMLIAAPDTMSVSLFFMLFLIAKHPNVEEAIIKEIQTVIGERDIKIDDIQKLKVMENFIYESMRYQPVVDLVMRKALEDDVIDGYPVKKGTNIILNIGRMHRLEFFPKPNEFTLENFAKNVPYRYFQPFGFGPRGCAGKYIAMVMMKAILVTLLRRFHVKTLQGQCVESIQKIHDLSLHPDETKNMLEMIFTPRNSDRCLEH

O=C1C[C@@H]2OCC=C3CN4CC[C@]56c7ccccc7N1[C@H]5[C@H]2[C@H]3C[C@H]46 (tested in a mixture with another compound)
inactive: [1] | [2] | [3] | [4] | [5] | [6] | [7] | [8] | [9] | [10] | [11] | [12] | [13] | [14] | [15] | [16] | [17] | [18] | [19] | [20] | [21] | [22] | [23] | [24] | Aromatase (Homo sapiens) | [25] | [26]

CC(C)c1ccc2c(C(C)C)cc(C(C)C)c(S(=O)(=O)O)c2c1
inactive: [27] | [28] | [29]

COc1ccc(NC(=O)CC(C)=O)cc1
inactive: [27] | [28] | [29]

CC1=C(/C=C/C(C)=C/C=C/C(C)=C/CO)C(C)(C)CCC1
inactive: [27] | [28] | [29]

CC1=CC2C3CC(C=C3C)C2C1 (stereo not drawn)
inactive: [27] | [28] | [29]

Cc1cc(N)n(-c2ccccc2)n1
inactive: [27] | [28] | [29]

COc1cc(C(=O)N2CCCCCCC2)cc(OC)c1OC
inactive: [27] | [28] | [29]

Cc1cc(C2CCCCC2)n(O)c(=O)c1
inactive: [27] | [28] | [29]
